Assay outcomes deposited in PubChem BioAssay by National Center for Advancing Translational Sciences (NCATS).
CCT modulator: modulators of cytosolic chaperonin (CCT/TRiC) activity | AID 651819 | activity change, % (test concentration not listed), hits read low | 360,000 compounds, 0.3% hits | purified chaperonin ATPase assay, HTRF ADP detection, 30 min; in the data active means activity change below about -30%; further: on the % scale 0 is the no-effect control and ±100 the full control effect
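Nucleotide hydrolysis assay: TRiC at 20–40 nM final (set by batch activity) with 10 uM ATP, 30 min at 37 °C, in presence of 76 uM compound. Detection by competitive ADP HTRF, 30 min ambient.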
uPA generation: inhibitors of cell surface uPA generation. 330,000 compounds, 0.31% hits. cell surface uPA generation assay, qHTS. Potency, µM (top dose mostly 38.3 µM), for inactives: top-dose activity change, negative = inhibition, actives largely listed as inhibitors; active means well fitted inhibition curve with a large enough effect; inconclusive means small, poorly fitted or top-dose-only effect; inactive means no such curve, though single readings can be large or run the other way; tested in mouse RAW 264.7 cells; further: potency means the concentration at half of the fitted maximal effect; on the % scale 0 is the no-effect control and ±100 the full control effect; nearly all actives have a fitted effect of over 55% in size
GLP1R cytotox: cytotoxicity counter-screen for GLP-1 receptor inverse agonists; HEK293 cAMP-luciferase reporter cells, luminescence, 24 h; Potency, µM (top dose mostly 38.3 µM), inactives show at the highest dose activity change, negative = inhibition, most hits filed as inhibitors; 410,000 compounds, 0.13% hits; AID 624418;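 further: loss of luciferase light is scored as toxicity; potency means the concentration at half of the fitted maximal effect; on the % scale 0 is the no-effect control and ±100 the full control effect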
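To flag toxic compounds, the library was rerun on cells for 24 hr at 37 deg C and 5% CO2. Viability-linked luminescence was captured 12 min after adding luciferase detection reagent.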
MmCpn inh: blocks the Methanococcus maripaludis chaperonin Mm-Cpn; purified Mm-Cpn ATPase, ADP Transcreener TR-FRET; Potency, µM (titrated, usually from 76.9 µM), inactives show top-dose activity, negative = inhibition, most hits filed as inhibitors; 330,000 compounds, 0.031% hits; AID 504842; further: potency means the concentration at half of the fitted maximal effect; on the % scale 0 is the no-effect control and ±100 the full control effect; nearly all actives have a fitted effect of over 80% in size
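ATPase turnover read by TR-FRET ADP competition (Eu cryptate antibody/ADP-d2, 665/590 nm): 10uM ATP final, 25nM Mm-CPN final, 30 min 37degC after 10-min compound preincubation, pH 7.4 Tris/KCl/MgCl2/DTT buffer.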
GLP-1R inv ag: inverse agonists of human GLP-1 receptor | P43220 | Potency, µM (top dose mostly 38.3 µM), for the others: at the highest dose activity change, negative = inhibition, usual class: inhibitors | 410,000 compounds, 1.6% hits | HEK293 GLP-1R CRE-luciferase, luminescence, 24 h; GLP-1R form is constitutively active | AID 624417; further: potency means the concentration at half of the fitted maximal effect; on the % scale 0 is the no-effect control and ±100 the full control effect; nearly all actives have a fitted effect of over 55% in size
Target sequence (P43220 whole entry, looked up): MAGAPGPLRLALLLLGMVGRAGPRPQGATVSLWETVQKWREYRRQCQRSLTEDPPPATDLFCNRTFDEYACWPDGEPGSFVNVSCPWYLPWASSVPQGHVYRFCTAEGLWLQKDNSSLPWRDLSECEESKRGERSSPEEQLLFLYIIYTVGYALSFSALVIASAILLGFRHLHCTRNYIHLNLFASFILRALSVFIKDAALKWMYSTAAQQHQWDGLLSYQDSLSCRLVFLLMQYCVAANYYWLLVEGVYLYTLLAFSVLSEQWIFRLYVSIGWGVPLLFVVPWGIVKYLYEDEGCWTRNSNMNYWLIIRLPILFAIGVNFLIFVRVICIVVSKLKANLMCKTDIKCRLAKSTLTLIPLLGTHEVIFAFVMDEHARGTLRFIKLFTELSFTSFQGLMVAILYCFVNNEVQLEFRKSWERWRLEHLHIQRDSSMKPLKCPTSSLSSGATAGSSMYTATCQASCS
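Stable HEK293 clone (constitutively active GLP-1R + cAMP-response luciferase); 200 cells/uL plated, 12 h pre-culture, compound 24 hr, 37 deg C/5% CO2; detection reagent 12 min RT; luminescence.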
GLP-1R agonist: activates the human GLP-1 receptor. P43220. HEK293 GLP-1R CRE-luciferase, luminescence, 4-6 h; cells express a hypersensitive GLP-1R form. 380,000 compounds, 0.007% hits. Potency, µM (series often up to 45.6 µM), for the others: at the top dose activation, hits mostly activators. AID 624172; further: potency means the concentration at half of the fitted maximal effect; % of control where 0% means no effect
* = called active by the depositor; ? = inconclusive; . = no result shown; [ ] = another dose, or the depositor's remark. Rows were chosen to be rich in hits. Some 2.2% of all compounds tested hit in one or more screens of this group. Unless noted, the call rests on the fitted dose curve; in most records, active means well fitted curve in the direction sought with a large enough effect; inconclusive means small, poorly fitted or top-dose-only effect, or another doubt; inactive means no such curve, though single readings can be large; an effect the other way counts as inactive or inconclusive.

SMILES	CCT modulator	uPA generation	GLP1R cytotox	MmCpn inh	GLP-1R inv ag	GLP-1R agonist
Cc1ccccc1NC(NC(=O)c1cccs1)C(Cl)(Cl)Cl (stereo not drawn)	0	4%	-7%	0%	7.9µM*	-13%
CN(C)CCCN(C(=O)c1sc2ccccc2c1Cl)c1nc2ccc(F)cc2s1	2	0%	-27%	-22%	10µM*	4%
O=C(NCCCc1nc2ccccc2n1Cc1ccccc1F)c1ccco1	.	.	2%	.	-19%	.
CC1=C(C(=O)NC(C)CCc2ccccc2)C2(CCC(C)CC2)OC1=O (stereo not drawn)	-2	2%	8%	1%	8.9µM*	13%
O=C(C1CCCCC1)N(Cc1cccnc1)c1nc2ccc(F)cc2s1	.	.	0%	.	11µM*	.
CC/C(=N\NC(=O)c1nnn(-c2nonc2N)c1-c1cccs1)c1ccccc1	-2	8%	4%	-1%	7.9µM*	7%
COc1cccc(Cn2c(CNC(=O)CCc3ccccc3)nc3cccnc32)c1	.	.	-10%	.	5%	.
Cc1ccc2nc(-c3cccc(-c4cccc(Cl)c4)c3)c(NCc3ccccc3)n2c1	-3	?	0%	-1%	11µM*	-14%
Cc1ccc(OCC(=O)N(c2ccc(C)cc2)S(=O)(=O)c2ccc(Cl)cc2)cc1	.	.	0%	.	4%	.
N#Cc1c(N)nc(SCC(=O)C23CC4CC(CC(C4)C2)C3)c(C#N)c1-c1ccc(Cl)cc1	-40*	4%	-3%	-7%	-24%	-6%
COc1ccc(CNC(=O)c2cccn2-c2nnc(N3CCCC3)s2)c(OC)c1	.	.	-1%	.	6%	.
CCOc1ccccc1N(CC)C(=O)c1cc2c(=O)n(CC)c3ccccc3c2s1	.	.	?	.	10µM*	-1%
Cc1cccc(C(=O)Nc2ccc3nc(SCC(=O)N4CCCC4)sc3c2)c1	.	.	-11%	.	11%	.
COc1cccc(NC(=O)CN(C)C(=O)/C=C/c2cn(-c3ccccc3)nc2-c2ccc(C)cc2)c1	-1	2%	6%	0%	2µM*	-7%
COc1ccc2c(c1)-c1nc(NC(=O)c3ccc(Cl)cc3)sc1CC2	.	.	3%	.	10%	.
COC(=O)c1ccc(C2c3[nH]c4ccccc4c3C[C@H]3C(=O)N(C4CCN(Cc5ccccc5)CC4)CC(=O)N23)cc1 (stereo partly drawn)	-6	-10%	-13%	0%	10µM*	-1%
CCC1C(=O)C(CC)C(c2ccccc2)NC1c1ccccc1 (stereo not drawn)	-50*	-2%	16%	0%	?	1%
CCCCNCCCCOc1ccccc1	-90*	-3%	6%	0%	43%	8%
CC(C)(C)n1nnnc1C(c1cccnc1)N(Cc1ccccc1)Cc1ccco1 (stereo not drawn)	-3	7%	63%	-3%	108%	0%
Cc1ccc(CCNC(=O)c2ccc(CSCc3ccccc3C)o2)cc1	.	.	-5%	.	?	.
Cc1ccccc1CN(C)C(=O)COC(=O)c1ccc2[nH]c(C)c(C)c2c1	0	8%	-29%	-5%	8.9µM*	2%
Cc1sc2c(c1C)c(=O)n(-c1cccc(C(F)(F)F)c1)c(=O)n2Cc1ccc(F)cc1	.	.	22%	.	6%	.
COc1ccc(Cn2c(CO)cnc2SCc2cccc(C)c2)cc1	.	.	-6%	.	-34%	13%
O=C1C=C(N2CCCCC2)c2ccccc2C1=O	-2	-16%	10µM*	.	?	-20%
COc1ccc2nc(C)cc(Nc3ccc(N4CCOCC4)cc3)c2c1	-3	-27%	?	-1%	?	-1%
SMILES	CCT modulator	uPA generation	GLP1R cytotox	MmCpn inh	GLP-1R inv ag	GLP-1R agonist
CCOC(=O)C1(CCCc2ccccc2)CCN(Cc2cnc(C)s2)CC1	-4	-4%	-10%	0%	?	12%
CCOC(=O)c1ccc(N2C(=O)c3[nH]nc(-c4ccc(OC)cc4)c3C2c2ccc(C)cc2)cc1 (stereo not drawn)	.	.	-9%	.	?	-5%
CCOc1ccccc1C(=O)NC1CC2CCCC(C1)N2Cc1nnnn1Cc1ccco1 (stereo not drawn)	-2	6%	-4%	0%	?	7%
O=C(Nc1ccc2nn(-c3ccc(F)cc3)nc2c1)c1cccc2c(Cl)cccc12	.	.	7%	.	-12%	.
CC1CCCN(S(=O)(=O)c2ccc(NC(=O)CN3CCCCC3)cc2)C1 (stereo not drawn)	-3	0%	1%	-2%	22µM*	18%
CCc1nc2ccc(C(=O)N(C)CC(=O)Nc3ccc(Cl)c(C(F)(F)F)c3)cc2nc1CC	-2	2%	?	-2%	8.9µM*	-24%
C=CCN(c1ccccc1)S(=O)(=O)c1ccc2c(c1)NC(=O)C(C)S2 (stereo not drawn)	-3	5%	0%	-3%	7.1µM*	1%
Cc1cc(NC(=O)c2sc(Nc3cccc(C(F)(F)F)c3)nc2N)no1	-3	1%	8%	1%	5µM*	0%
O=C(CCn1nc(-c2ccccc2)c2ccccc2c1=O)Nc1cccnc1	0	-3%	-2%	0%	27%	16%
Cc1cccc(C)c1NC(=O)C(=O)NCC(c1ccc2c(c1)OCO2)N1CCOCC1 (stereo not drawn)	.	.	25%	.	19%	.
CCOC(=O)c1[nH]c2c(c1Cc1ccccc1)C(=O)CC(c1ccc(C(C)(C)C)cc1)C2 (stereo not drawn)	.	.	0%	.	11µM*	.
Fc1ccccc1C1c2[nH]c3ccccc3c2CCN1Cc1ccoc1 (stereo not drawn)	-2	-2%	4%	2%	8.9µM*	9%
Cc1ccc(-c2nc3ccccc3c(=O)n2Cc2ccccc2)cc1	-5	0%	-8%	-4%	3.5µM*	16%
CCCCn1c(C)cc2c(c1=O)C1O[C@](c3ccc(OC)cc3)(Cc3cc(OC)c(OC)cc31)O2	.	.	.	1%[15.4 µM]	.	.
CCc1sc(C(=O)Nc2nc(C)cs2)cc1C	-2	1%	?	-8%	10µM*	4%
Cc1nc(-c2cccnc2)sc1CCNS(=O)(=O)c1ccc(F)cc1	.	.	2%	.	16%	-7%
CCC(Oc1ccccc1)C(=O)Nc1cc(-c2ccccc2OC)nn1-c1ccccc1 (stereo not drawn)	.	.	8%	.	4.5µM*	.
COc1ccc(-c2cc3nc(-c4ccccc4)cc(N4CCC(O)CC4)n3n2)cc1	1	17%	?	-3%	7.9µM*	13%
